Measurements published in PubChem BioAssay.
Results filed as inconclusive are left out. Active and inactive are the calls of the source.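 Rule for the calls, unless noted: active = binding below the plate cutoff, the plate median minus 3 SD, with a reading above zero; inconclusive = below the plate cutoff but reading exactly zero; inactive = the rest.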

What was measured:
[1] = yeast TOR pathway RPL19A-GFP modulators, primary screen, cell-based, S. cerevisiae, multiplex flow cytometry (AID 1862; in the data active = percent of DMSO control GFP below about 86%;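 note: lower values mimic rapamycin by blocking the RPL19A rise seen in DMSO cells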); conditions: S. cerevisiae RPL19A-GFP strain, flow cytometry fluorescence, 3 h; at 10 µM; stronger effect = lower value
[2] = modulators of MEP2-GFP levels in yeast, primary screen, S. cerevisiae, multiplex flow cytometry (AID 1867;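 active = GFP response, as percent of the DMSO control, above the screen-wide mean plus 3 SD, about 139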;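 note: median GFP channel fluorescence of barcode-gated MEP2-GFP cells measured by flow cytometry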); conditions: S. cerevisiae MEP2-GFP strain, 3 h, at 10 µM, stronger effect = higher value, 100% means same as DMSO wells
[3] = modulators of CIT2-GFP expression in yeast, primary screen, S. cerevisiae, GFP fusion, multiplex flow cytometry (AID 1870;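 active = percent response above a set limit, the screen-wide mean plus 3 SD, cut at about 130% in these data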;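 note: barcoded CIT2-GFP strain pooled with four other GFP strains with rapamycin as positive control; median GFP fluorescence per well over plate mean of DMSO wells so 100% = DMSO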); conditions: 3 h, at 10 µM, stronger effect = higher value
[4] = modulators of LAP4-GFP expression in yeast, primary screen, S. cerevisiae, multiplex flow cytometry (AID 1873;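 active = GFP signal, as percent of the solvent control, above the screen mean plus 3 SD, about 149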); conditions: 3 h, at 10 µM, stronger effect = higher value
[5] = modulators of AGP1-GFP expression in yeast TOR pathway, primary screen, cell-based, multiplex flow cytometry, S. cerevisiae (AID 1887;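 active = GFP signal above the screen-wide mean plus 3 SD, that is over about 124.5% of the solvent control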;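 note: AGP1-GFP fusion strain of S. cerevisiae within a five-strain barcoded multiplex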); conditions: 3 h, at 10 µM, stronger effect = higher value
[6] = inhibitors of CD8+ T cell-vesicle binding, pilot screen, LFA-1/ICAM-1 modulator project, MLPCN validation set, flow cytometry (AID 2523;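 active = response below a set limit, under 55% cells CD8-positive and vesicle-bound, and CD8 cells' 90th-percentile brightness under 279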;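 for vesicle binding response: mean PE anti-B7-1 fluorescence of CD8+ cells relative to row control; 100% = QL9-loaded vesicles with DMSO vehicle in the same plate row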); conditions: 2C mouse CD8+ T cells, at 7 µM, stronger effect = lower value; double positive events: measured here: CD8+/vesicle+ event percentage
[7] = molecular target: Integrin beta-1 (Homo sapiens) + Integrin alpha-4 (Homo sapiens) (UniProt P13612+P05556); test: inhibition of HUTS-21 binding to VLA-4, pilot screen, VLA-4 allosteric modulator project, U937 cells, HUTS-21 mAb, flow cytometry, validation set (AID 2674;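 active = inhibition above 50%, about 3 SD of the validation set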;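 note: antibody binding induced by the VLA-4 ligand LDV present at three times its Kd; 0% = LDV ligand with antibody and no compound and 100% = antibody without LDV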); conditions: HUTS-21 LIBS mAb binding, at 6.7 µM, stronger effect = higher value, binding induced by LDV ligand
Integrin beta-1 (Homo sapiens) + Integrin alpha-4 (Homo sapiens), sequence (P05556 whole entry, looked up): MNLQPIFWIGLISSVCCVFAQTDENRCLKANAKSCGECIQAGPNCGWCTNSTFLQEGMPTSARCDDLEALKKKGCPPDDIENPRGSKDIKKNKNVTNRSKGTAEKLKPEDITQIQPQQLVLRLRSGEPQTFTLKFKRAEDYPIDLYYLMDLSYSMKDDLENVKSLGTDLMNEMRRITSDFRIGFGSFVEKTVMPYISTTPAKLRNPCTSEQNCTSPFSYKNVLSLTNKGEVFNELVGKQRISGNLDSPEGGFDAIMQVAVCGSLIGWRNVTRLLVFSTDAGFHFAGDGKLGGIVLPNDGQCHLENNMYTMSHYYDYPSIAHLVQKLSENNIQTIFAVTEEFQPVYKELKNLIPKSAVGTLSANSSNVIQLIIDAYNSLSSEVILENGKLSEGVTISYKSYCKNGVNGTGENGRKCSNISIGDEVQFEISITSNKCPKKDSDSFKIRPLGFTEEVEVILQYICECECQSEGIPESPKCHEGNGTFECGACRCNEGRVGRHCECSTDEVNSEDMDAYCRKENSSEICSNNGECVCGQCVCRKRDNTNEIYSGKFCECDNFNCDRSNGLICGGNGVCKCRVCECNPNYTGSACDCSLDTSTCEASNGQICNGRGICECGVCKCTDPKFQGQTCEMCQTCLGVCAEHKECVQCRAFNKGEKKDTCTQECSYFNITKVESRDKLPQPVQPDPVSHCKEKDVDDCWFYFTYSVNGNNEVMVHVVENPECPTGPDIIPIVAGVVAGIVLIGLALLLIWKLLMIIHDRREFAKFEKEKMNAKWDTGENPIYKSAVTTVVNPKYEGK
Integrin beta-1 (Homo sapiens) + Integrin alpha-4 (Homo sapiens), sequence (P13612 whole entry, looked up): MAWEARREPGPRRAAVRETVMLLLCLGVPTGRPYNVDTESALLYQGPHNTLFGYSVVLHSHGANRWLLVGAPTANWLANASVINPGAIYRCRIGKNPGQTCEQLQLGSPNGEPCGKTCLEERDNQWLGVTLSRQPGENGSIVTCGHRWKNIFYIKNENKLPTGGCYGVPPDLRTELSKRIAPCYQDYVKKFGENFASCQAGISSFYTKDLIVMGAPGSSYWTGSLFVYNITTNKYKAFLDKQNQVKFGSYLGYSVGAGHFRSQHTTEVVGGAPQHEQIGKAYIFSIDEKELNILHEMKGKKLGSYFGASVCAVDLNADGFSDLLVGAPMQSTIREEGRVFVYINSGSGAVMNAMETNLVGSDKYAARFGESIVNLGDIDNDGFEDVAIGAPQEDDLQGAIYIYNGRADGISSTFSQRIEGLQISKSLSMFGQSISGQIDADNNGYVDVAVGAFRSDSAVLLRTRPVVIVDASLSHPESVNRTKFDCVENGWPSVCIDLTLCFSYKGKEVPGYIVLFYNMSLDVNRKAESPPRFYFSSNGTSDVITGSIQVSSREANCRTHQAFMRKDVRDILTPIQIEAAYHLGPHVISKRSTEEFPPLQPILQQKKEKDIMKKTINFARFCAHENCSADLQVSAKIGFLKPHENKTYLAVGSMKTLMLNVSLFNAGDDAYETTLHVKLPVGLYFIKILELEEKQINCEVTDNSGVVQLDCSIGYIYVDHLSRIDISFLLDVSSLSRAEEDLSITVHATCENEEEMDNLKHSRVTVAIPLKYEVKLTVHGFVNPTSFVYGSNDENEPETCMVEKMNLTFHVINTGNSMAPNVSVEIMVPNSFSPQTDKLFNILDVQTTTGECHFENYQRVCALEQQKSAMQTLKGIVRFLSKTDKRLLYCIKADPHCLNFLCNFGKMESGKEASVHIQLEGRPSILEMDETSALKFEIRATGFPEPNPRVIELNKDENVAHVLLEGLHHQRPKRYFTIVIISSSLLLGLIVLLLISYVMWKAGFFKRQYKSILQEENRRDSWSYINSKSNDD

[8] = superoxide lowering in aged yeast cells, pilot screen, validation compound set (AID 2706;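 active = superoxide response below 65% of plate, a cut near 3 SD across the whole screen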;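 note: yeast exposed to compound for one week at 30 degrees C before staining; 100% = mean of all compound wells on the same plate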); conditions: S. cerevisiae aging, superoxide DHE fluorescence; at 10 µM, stronger effect = lower value
[9] = molecular target: Beta-adrenergic receptor kinase 1 (Homo sapiens) (UniProt P25098); test: GRK2 binders displacing RNA aptamer, biochemical, validation, human GRK2, bead flow cytometry (AID 488806;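 active = aptamer binding inhibition above 30%, about 3 SD of noise from non-fluorescent compounds; inactive = inhibition at or below 30%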); conditions: bead-bound GRK2, FAM-aptamer displacement, at 10 µM, stronger effect = higher value
Beta-adrenergic receptor kinase 1 (Homo sapiens), sequence (P25098 whole entry, looked up): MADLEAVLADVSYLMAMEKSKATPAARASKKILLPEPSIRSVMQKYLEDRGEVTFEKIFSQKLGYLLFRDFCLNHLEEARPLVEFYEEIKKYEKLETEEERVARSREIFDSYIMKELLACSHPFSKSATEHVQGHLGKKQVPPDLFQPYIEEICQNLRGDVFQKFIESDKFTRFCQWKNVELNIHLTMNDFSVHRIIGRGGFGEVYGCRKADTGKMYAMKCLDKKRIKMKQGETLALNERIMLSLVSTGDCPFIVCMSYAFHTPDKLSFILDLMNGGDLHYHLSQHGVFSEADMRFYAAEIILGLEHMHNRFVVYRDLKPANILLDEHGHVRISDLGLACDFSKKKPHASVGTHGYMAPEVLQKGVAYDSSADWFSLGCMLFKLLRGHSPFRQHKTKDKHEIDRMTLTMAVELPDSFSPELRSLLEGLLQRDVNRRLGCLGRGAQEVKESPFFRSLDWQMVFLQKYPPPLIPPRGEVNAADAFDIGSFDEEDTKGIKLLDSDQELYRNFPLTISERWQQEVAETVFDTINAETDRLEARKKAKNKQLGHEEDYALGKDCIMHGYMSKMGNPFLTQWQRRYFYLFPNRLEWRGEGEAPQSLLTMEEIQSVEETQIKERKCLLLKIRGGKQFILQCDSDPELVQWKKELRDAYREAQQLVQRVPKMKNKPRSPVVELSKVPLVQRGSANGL

[10] = molecular target: AP-2 complex subunit beta (Homo sapiens) (UniProt P63010); test: inhibitors of arrestin peptide binding to AP2, pilot screen, biochemical, validation set, GST-AP2 beads, flow cytometry (AID 504541;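 active = inhibition above 54%, about 3 SD of non-fluorescent compounds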;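 note: AP2 carries R879A mutation and is captured from E. coli lysate; bead-bound FITC arrestin peptide fluorescence measuring arrestin peptide binding to AP2; 0% = DMSO wells and 100% = excess unlabeled arrestin peptide control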); conditions: FITC arrestin peptide, at 10 µM, stronger effect = higher value, AP2 beta2 appendage fragment, R879A mutant
AP-2 complex subunit beta (Homo sapiens), sequence (P63010 whole entry, looked up, the tested form may be a part, one chain of several): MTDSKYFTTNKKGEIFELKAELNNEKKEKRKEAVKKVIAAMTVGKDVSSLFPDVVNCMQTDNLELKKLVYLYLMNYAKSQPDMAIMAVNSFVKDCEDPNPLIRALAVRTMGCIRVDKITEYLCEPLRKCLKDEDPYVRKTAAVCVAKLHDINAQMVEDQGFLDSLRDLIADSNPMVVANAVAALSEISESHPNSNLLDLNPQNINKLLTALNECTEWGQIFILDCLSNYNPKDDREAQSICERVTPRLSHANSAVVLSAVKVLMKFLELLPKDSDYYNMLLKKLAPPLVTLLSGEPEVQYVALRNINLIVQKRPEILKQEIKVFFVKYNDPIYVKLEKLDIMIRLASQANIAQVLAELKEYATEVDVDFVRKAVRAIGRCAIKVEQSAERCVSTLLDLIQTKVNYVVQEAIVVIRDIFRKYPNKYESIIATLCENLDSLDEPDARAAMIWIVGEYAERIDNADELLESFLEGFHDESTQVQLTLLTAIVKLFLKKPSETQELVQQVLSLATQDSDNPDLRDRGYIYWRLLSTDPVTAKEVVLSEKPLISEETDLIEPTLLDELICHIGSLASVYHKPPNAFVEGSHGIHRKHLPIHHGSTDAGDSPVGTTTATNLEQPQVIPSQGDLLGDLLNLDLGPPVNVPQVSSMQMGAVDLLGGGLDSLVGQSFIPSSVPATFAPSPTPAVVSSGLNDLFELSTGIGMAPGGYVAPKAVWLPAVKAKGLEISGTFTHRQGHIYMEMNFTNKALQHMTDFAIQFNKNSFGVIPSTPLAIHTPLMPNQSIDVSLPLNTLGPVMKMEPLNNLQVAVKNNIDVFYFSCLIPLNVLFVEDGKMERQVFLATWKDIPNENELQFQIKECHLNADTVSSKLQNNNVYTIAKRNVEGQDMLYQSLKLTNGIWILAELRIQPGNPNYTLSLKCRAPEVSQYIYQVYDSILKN

[11] = yeast V-ATPase proton transport modulators, S. cerevisiae, pHLuorin, HTS validation (AID 504600; in the data active = response above about 15%;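 note: plate controls were DMSO for no effect and reference compound for full effect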); conditions: S. cerevisiae pHLuorin cytosolic pH, at 10 µM, stronger effect = higher value
[12] = tested on: anti-desmoglein-3 scFv antibody binding to human DSG3; test: inhibitors of anti-DSG3 scFv binding to DSG3, pilot screen, biochemical, validation compound set, bead-based, flow cytometry (AID 588368); conditions: Protein G beads, DSG3-Fc, scFv-GFP binding, at 10 µM, stronger effect = lower value;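 note: signal is the median channel fluorescence of bead-bound GFP antibody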
[13] = inhibitors of fungal efflux pumps CDR1, CDR2, MDR1, pilot screen, validation compound set, multiplex, phenotypic (AID 588506;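 active = efflux inhibition above 0.42, the validation set average plus 4 SD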;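 note: Nile Red retained in cells so higher fluorescence means more efflux inhibition; 0 = negative control wells and 1 = enniatin B 25 µM full block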); conditions: S. cerevisiae pump-expressing triplex, Nile Red efflux flow cytometry; at 10 µM; stronger effect = higher value; the pumps come from Candida albicans
[14] = molecular target: ATP-binding cassette sub-family B member 6 (Homo sapiens) (UniProt Q9NP58); test: ABCB6 transporter inhibitors, pilot screen, K562-ABCB6 cells, flow cytometry, validation set (AID 588550;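 active = inhibition above the screen-wide mean plus 3 SD, about 51%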;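 note: 0% = DMSO wells and 100% = benzethonium chloride 70 µM positive control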); conditions: K562-ABCB6 porphyrin accumulation, 1 h, at 10 µM, stronger effect = higher value
ATP-binding cassette sub-family B member 6 (Homo sapiens), sequence (Q9NP58 whole entry, looked up): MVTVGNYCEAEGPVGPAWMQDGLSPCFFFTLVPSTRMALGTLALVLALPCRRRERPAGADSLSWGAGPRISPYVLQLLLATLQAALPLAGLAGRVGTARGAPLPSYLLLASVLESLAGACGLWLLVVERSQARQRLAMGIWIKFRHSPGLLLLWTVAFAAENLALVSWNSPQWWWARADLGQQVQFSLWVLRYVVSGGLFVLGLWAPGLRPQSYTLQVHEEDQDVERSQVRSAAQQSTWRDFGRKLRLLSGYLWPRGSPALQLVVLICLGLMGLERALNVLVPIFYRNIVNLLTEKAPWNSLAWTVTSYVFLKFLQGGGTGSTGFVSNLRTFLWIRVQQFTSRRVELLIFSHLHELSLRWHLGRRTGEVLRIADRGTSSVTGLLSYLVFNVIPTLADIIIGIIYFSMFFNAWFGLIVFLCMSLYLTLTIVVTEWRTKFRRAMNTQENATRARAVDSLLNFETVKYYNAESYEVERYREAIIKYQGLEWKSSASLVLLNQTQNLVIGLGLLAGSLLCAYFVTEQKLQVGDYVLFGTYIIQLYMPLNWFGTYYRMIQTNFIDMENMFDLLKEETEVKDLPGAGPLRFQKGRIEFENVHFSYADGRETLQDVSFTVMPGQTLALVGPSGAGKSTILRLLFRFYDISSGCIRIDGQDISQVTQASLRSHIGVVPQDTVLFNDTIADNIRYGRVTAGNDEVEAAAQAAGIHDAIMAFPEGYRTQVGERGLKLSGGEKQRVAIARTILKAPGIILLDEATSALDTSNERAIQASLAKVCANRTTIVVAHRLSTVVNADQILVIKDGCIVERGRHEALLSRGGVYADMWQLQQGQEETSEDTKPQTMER

[15] = promoters of myeloid differentiation in arrested cells, primary screen, cell-based, GFP/MAC1 double positive, flow cytometry, validation set (AID 588685;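 active = differentiation response of at least 50%, scaled between solvent and reference control, from cells with both markers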;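 note: compound exposure lasts four days before antibody staining and flow analysis; 0% = DMSO wells and 100% = 5 µM fulvestrant positive control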); conditions: ER-HoxA9 marrow cells, stronger effect = higher value, normalized: vehicle 0, fulvestrant 100

| Structure (SMILES) | percent of DMSO control GFP [1] | GFP response vs DMSO [2] | percent response of DMSO control [3] | GFP response vs DMSO [4] | GFP response, % of DMSO [5] | double positive events [6] | vesicle binding response [6] | inhibition [7] | superoxide response (% of plate) [8] | aptamer binding inhibition [9] | inhibition [10] | response [11] | binding (% of control) [12] | efflux inhibition (fraction of control) [13] | inhibition [14] | differentiation response [15] |
| --- | --- | --- | --- | --- | --- | --- | --- | --- | --- | --- | --- | --- | --- | --- | --- | --- |
| CC(=O)O[C@H]1C(=O)[C@@]2(C)[C@H]([C@H](OC(=O)c3ccccc3)[C@]3(O)C[C@H](OC(=O)[C@H](O)C(NC(=O)c4ccccc4)c4ccccc4)C(C)=C1C3(C)C)[C@]1(OC(C)=O)CO[C@@H]1C[C@@H]2O (stereo not given in full) | 106% (inactive) | 99.9% (inactive) | 103% (inactive) | 90.3% (inactive) | 97.3% (inactive) | 55.6% | 162% (inactive) | 5.36% (inactive) | 99% (inactive) | 3% (inactive) | 2.22% (inactive) | -2.34% (inactive) | 94.6% (inactive) | 0.63 (active) | 7% (inactive) | 9.49% (inactive) |
| CCNC(=S)Nc1ccc(OC(F)(F)F)cc1 | 105% (inactive) | 107% (inactive) | 102% (inactive) | 103% (inactive) | 98.7% (inactive) | 60.6% | 166% (inactive) | -1.17% (inactive) | 93.5% (inactive) | 1% (inactive) | 43.4% (inactive) | -22.5% (inactive) | 101% (inactive) | -0.05 (inactive) | -3% (inactive) | 11.1% (inactive) |
| C#C[C@]1(O)CC[C@H]2[C@@H]3CCC4=C(CCC(=O)C4)[C@H]3CC[C@@]21C | 97.1% (inactive) | 92.8% (inactive) | 94.9% (inactive) | 129% (inactive) | 98.7% (inactive) | 55.6% | 188% (inactive) | 2.56% (inactive) | 95.1% (inactive) | 2% (inactive) | 1.1% (inactive) | 5.28% (inactive) | 102% (inactive) | -0.2 (inactive) | 7% (inactive) | -0.2% (inactive) |
| CC(C)NC(=O)C1(c2ccccc2)CCOCC1 | 100% (inactive) | 95.9% (inactive) | 104% (inactive) | 99.4% (inactive) | 99.3% (inactive) | 62.2% | 191% (inactive) | -51.5% (inactive) | 99.3% (inactive) | 4% (inactive) | 3.27% (inactive) | 0.02% (inactive) | 98.2% (inactive) | -0.01 (inactive) | 4% (inactive) | -0.2% (inactive) |
| CCN(CC)Cc1c[nH]c2c(C(=O)OC)cccc12 | 98.8% (inactive) | 104% (inactive) | 105% (inactive) | 102% (inactive) | 99.1% (inactive) | 60.2% | 183% (inactive) | 10% (inactive) | 98.4% (inactive) | 0% (inactive) | 12.3% (inactive) | -5.36% (inactive) | 105% (inactive) | -0.28 (inactive) | 7% (inactive) | -24.4% (inactive) |
| Clc1ccc(OCCCN2CCCCC2)c(Br)c1 | 105% (inactive) | 95.9% (inactive) | 112% (inactive) | 88.3% (inactive) | 98.7% (inactive) | 57.1% | 202% (inactive) | 4.42% (inactive) | 88.5% (inactive) | -2% (inactive) | -6.22% (inactive) | 0.07% (inactive) | 103% (inactive) | -0.35 (inactive) | 7% (inactive) | 0% (inactive) |
| O=C(CCCCC(=O)NC1CCCC1)NC1CCCC1 | 96.8% (inactive) | 102% (inactive) | 105% (inactive) | 95.4% (inactive) | 93.7% (inactive) | 53.7% | 181% (inactive) | 10% (inactive) | 103% (inactive) | 0% (inactive) | 3.46% (inactive) | 3.11% (inactive) | 102% (inactive) | 0.29 (inactive) | 6% (inactive) | -11.5% (inactive) |
| COC(=O)c1cc(=O)c2ccc(OC)cc2o1 | 99.1% (inactive) | 97.9% (inactive) | 111% (inactive) | 100% (inactive) | 90.9% (inactive) | 52.9% | 152% (inactive) | 17.5% (inactive) | 94.7% (inactive) | 1% (inactive) | -3.93% (inactive) | 37.7% (active) | 101% (inactive) | 0.03 (inactive) | 6% (inactive) | -11.5% (inactive) |
| COc1ccc2cc(CCC(C)=O)ccc2c1 | 101% (inactive) | 103% (inactive) | 93% (inactive) | 101% (inactive) | 85.2% (inactive) | 55.4% | 150% (inactive) | 2.56% (inactive) | 86.7% (inactive) | 2% (inactive) | -2.69% (inactive) | -0.19% (inactive) | 108% (inactive) | 0.63 (active) | 4% (inactive) | 0% (inactive) |
| Cn1nc(-c2ccccn2)nc2c(=O)n(C)c(=O)nc1-2 | 103% (inactive) | 98.9% (inactive) | 110% (inactive) | 105% (inactive) | 105% (inactive) | 59.4% | 165% (inactive) | -40.4% (inactive) | 107% (inactive) | 61% (active) | 17.4% (inactive) | -11.7% (inactive) | 94.9% (inactive) | -0.12 (inactive) | -1% (inactive) | -22.8% (inactive) |
